Test [1] is described as follows: A CellTox Green Cytotoxicity Assay to monitor cytotoxicity in HepG2 cells - 0 hour (AID 1224882). Further: nearly all actives have a fitted effect of over 35% in size. The method, boiled down:
(§1)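 Fluorescent DNA-binding dye, 600 HepG2 cells/well, 5 h preincubation then compound in DMSO; same plates read at 0–40 h, 37 C.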

Test [2] in a line: A CellTox Green Cytotoxicity Assay to monitor cytotoxicity in HepG2 cells - 32 hour (AID 1224883). Further: nearly all actives have a fitted effect of over 50% in size. Further: potency means the concentration at half of the fitted maximal effect. Put shortly:
as §1

A short description of test [3]: A CellTox Green Cytotoxicity Assay to monitor cytotoxicity in HEK293 cells - 8 hour (AID 1224884). Further: nearly all actives have a fitted effect of over 35% in size. Further: potency means the concentration at half of the fitted maximal effect. Put shortly: (§2)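 Homogeneous no-lysis format: HEK293 cell suspension mixed with CellTox Green reagent, seeded, incubated 5 h at 37 C/5% CO2, then dosed by pintool with compound in DMSO.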
Test [4] can be described thus: qHTS RealTime-Glo MT Cell Viability Assay in HepG2 cells - 16 hour (AID 1224885). Further: nearly all actives have a fitted effect of over 50% in size. Further: potency means the concentration at half of the fitted maximal effect. Put shortly:
(§3)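 HepG2 cells were seeded at 600 cells/well together with NanoLuc luciferase and a cell-permeant prosubstrate, preincubated 5 h at 37 C/5% CO2, then pin-dosed with compounds in DMSO. Nonlytic luminescence from viable cells was read at each time point.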
(In general: In qHTS, concentration-response curves come from the screen itself.)

Test [5] is described as follows: qHTS RealTime-Glo MT Cell Viability Assay in HEK293 cells - 24 hour (AID 1224886). Further: nearly all actives have a fitted effect of over 50% in size. Further: potency means the concentration at half of the fitted maximal effect. The method, boiled down: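 HEK293 cells were seeded at 600 cells/well together with NanoLuc luciferase and cell-permeant prosubstrate, preincubated 5 h at 37 C/5% CO2, then given compound in DMSO by pintool. Luminescence from viable-cell prosubstrate reduction was read repeatedly over 40 h.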

A short description of test [6]: qHTS RealTime-Glo MT Cell Viability Assay in HEK293 cells - 8 hour (AID 1224887). Further: nearly all actives have a fitted effect of over 50% in size. Further: potency means the concentration at half of the fitted maximal effect. Put shortly:
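Measured as luminescence from the same continuously cultured HEK293 wells at successive time points (0, 8, 16, 24, 32, 40 h) after compound addition. Reagent present from seeding; dosing at 5 h; incubation 37 C.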

Test [7] is described as follows: A CellTox Green Cytotoxicity Assay to monitor cytotoxicity in HEK293 cells - 16 hour (AID 1224888). Further: nearly all actives have a fitted effect of over 35% in size. Further: potency means the concentration at half of the fitted maximal effect. Put shortly:
as §2

Test [8] in a line: A CellTox Green Cytotoxicity Assay to monitor cytotoxicity in HepG2 cells - 8 hour (AID 1224890). Further: nearly all actives have a fitted effect of over 45% in size. Further: potency means the concentration at half of the fitted maximal effect. Put shortly: as §1
Test [9] is described as follows: qHTS assay to identify small molecule antagonists of the estrogen receptor alpha (ER-alpha) signaling pathway using the BG1 cell line in the presence of 0.1 nM 17-beta-estradiol - cell viability counter screen (AID 1259241). Further: nearly all actives have a fitted effect of over 40% in size. The method, boiled down: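 Live-cell protease activity (CellTiter-Fluor fluorescence, 30 min) was read in the same wells after VM7Luc4E2 cells had been exposed to compounds with 0.1 nM 17beta-estradiol for 22 hr at 37C.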

Test [10] can be described thus: qHTS assay to identify small molecule HDAC inhibitors (AID 1259364).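 Further: wild-type HCT-116 cells with endogenous class I/II HDAC activity; top concentration of the series differs between compounds; nearly all actives have a fitted effect of over 45% in size.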 Put shortly:
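After a 2 hr compound incubation (37C, 5% CO2), HCT-116 cells seeded at 1,500/well the day before received HDAC-Glo reagent; signal read as luminescence after 30 min at room temperature.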

A short description of test [11]: qHTS assay to identify small molecule agonists of the sonic hedgehog signaling (Shh) pathway - cell viability counter screen (AID 1259366). Further: nearly all actives have a fitted effect of over 50% in size. Further: potency means the concentration at half of the fitted maximal effect. Put shortly: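 CellTiter-Fluor fluorescence read-out, 1 hr at 37C, added after 23hr compound exposure. Cells: 3T3 Gli1-Luc, an NIH/3T3 clone with stably integrated Gli1-Luc reporter, plated 4hr before compound.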
Test [12] is described as follows: qHTS assay to identify small molecule antagonists of the sonic hedgehog signaling (Shh) pathway - cell viability counter screen (AID 1259367). Further: nearly all actives have a fitted effect of over 55% in size. Further: potency means the concentration at half of the fitted maximal effect. The method, boiled down: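 Conditioned medium drove Shh signaling in 3T3 Gli1-Luc cells exposed to compounds at 37C and 5% CO2. Viability was determined from CellTiter-Fluor fluorescence, with reagent incubated 1 hr after 23 hr of treatment.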

Test [13] in a line: qHTS assay to identify small molecule agonists of the sonic hedgehog signaling (Shh) pathway (AID 1259368; calls by dose curve;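 further: NIH/3T3-derived 3T3Gli1-Luc cells carrying a stable Gli1-driven firefly luciferase reporter; series mostly up to about 92 µM; nearly all actives have a fitted effect of over 15% in size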). Put shortly:
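Stable NIH/3T3 Gli1-Luc reporter clone; 24 hr cpd exposure after a 4 hr settling period; luminescence endpoint.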

A short description of test [14]: qHTS assay to identify small molecule antagonists of the sonic hedgehog signaling (Shh) pathway (AID 1259369; calls by dose curve; further: nearly all actives have a fitted effect of over 45% in size; further: potency means the concentration at half of the fitted maximal effect). The method, boiled down:
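Gli1 transcriptional reporter (firefly Luc) in NIH/3T3 background, conditioned-medium activated. 24hr exposure, luminescence endpoint.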

Test [15] can be described thus: qHTS RealTime-Glo MT Cell Viability Assay in HepG2 cells - 0 hour (AID 1224889). Further: nearly all actives have a fitted effect of over 50% in size. Put shortly: as §3
Test [16] in a line: qHTS assay to identify small molecule antagonists of the androgen receptor (AR) signaling pathway using the MDA cell line in the presence of 0.5 nM R1881 - cell viability counter screen (AID 1259242). Further: nearly all actives have a fitted effect of over 45% in size. Further: potency means the concentration at half of the fitted maximal effect. The method, boiled down: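 Human breast carcinoma MDA-kb2 cells, cultured without CO2, receive compounds alongside 0.5 nM (final) R1881 agonist. After 16 hr at 37C, viability is taken as live-cell protease signal.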

In test [17] the target is Androgen receptor (Homo sapiens) (UniProt P10275). The test is described as follows: qHTS assay to identify small molecule antagonists of the androgen receptor (AR) signaling pathway using the MDA cell line in the presence of 0.5 nM R1881 (AID 1259243). The method, boiled down: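 Cells: MDA-kb2 (MMTV-luc). Stimulus: 0.5 nM R1881. Time: 16 hr, 37C, no CO2. Detection: ONE-Glo luminescence after 30 min at RT.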
Chain of Androgen receptor (Homo sapiens) (P10275 whole entry, looked up): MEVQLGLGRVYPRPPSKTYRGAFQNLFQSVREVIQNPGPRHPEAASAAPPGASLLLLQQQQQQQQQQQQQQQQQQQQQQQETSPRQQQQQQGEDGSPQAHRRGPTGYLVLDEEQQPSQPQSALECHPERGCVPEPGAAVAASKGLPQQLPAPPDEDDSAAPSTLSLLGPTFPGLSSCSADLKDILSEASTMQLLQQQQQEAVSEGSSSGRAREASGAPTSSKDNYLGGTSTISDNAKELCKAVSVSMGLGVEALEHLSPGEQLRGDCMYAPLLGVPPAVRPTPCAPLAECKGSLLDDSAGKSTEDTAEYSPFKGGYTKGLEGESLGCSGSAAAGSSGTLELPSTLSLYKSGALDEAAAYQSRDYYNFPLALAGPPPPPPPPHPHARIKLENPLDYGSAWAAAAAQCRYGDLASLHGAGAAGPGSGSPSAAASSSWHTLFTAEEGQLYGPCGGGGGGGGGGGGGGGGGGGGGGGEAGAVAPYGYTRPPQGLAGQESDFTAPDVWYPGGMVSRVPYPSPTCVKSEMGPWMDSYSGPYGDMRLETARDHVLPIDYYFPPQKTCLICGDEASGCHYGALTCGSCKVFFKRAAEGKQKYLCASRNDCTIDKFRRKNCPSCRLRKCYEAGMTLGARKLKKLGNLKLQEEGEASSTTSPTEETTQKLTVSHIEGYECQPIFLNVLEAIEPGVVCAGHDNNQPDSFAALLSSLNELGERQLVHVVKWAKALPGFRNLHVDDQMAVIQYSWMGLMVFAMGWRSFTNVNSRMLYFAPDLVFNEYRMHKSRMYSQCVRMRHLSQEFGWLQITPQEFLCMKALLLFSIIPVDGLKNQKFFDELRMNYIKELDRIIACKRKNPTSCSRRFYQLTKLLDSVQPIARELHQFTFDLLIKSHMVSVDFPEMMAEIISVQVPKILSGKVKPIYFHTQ

Test [18] is described as follows: qHTS assay to identify small molecule phospholipidosis (PLD) inducers (AID 1259344; active means well fitted curve in the direction sought with a large enough effect; an effect the other way counts as inactive or inconclusive). The method, boiled down: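 After 4 h attachment on collagen I, HepG2 cells were dosed with compound alongside LipidTOX Red, kept 24 h at 37 C, fixed, and imaged for lamellar phospholipid pits.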
Test [19] can be described thus: qHTS assay to identify small molecule HDAC inhibitors - cell viability counter screen (AID 1259365). The method, boiled down:
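HCT-116 (wild type), 1,500 cells/well, overnight 37C/5% CO2; compound in DMSO 2hr; CellTiter-Glo 30min RT; luminescence read.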

The target in test [20] is Estrogen receptor (Homo sapiens) (UniProt P03372). Kind of test: qHTS assay to identify small molecule antagonists of the estrogen receptor alpha (ER-alpha) signaling pathway using the BG1 cell line in the presence of 0.1 nM 17-beta-estradiol (AID 1259244). Further: nearly all actives have a fitted effect of over 50% in size. Further: potency means the concentration at half of the fitted maximal effect. Put shortly:
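Seeding of stripped-serum-adapted VM7Luc4E2 cells, 24 h attachment, compound transfer, then 0.1 nM final 17beta-estradiol; after 22 h incubation, ONE-Glo reagent and luminescence reading.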

Where “and” joins values, the source holds several entries; their conditions need not be identical. Equal entries are not always repeated. Records with an inconclusive call do not appear. Where a structure was tested more than once in an assay, its records may differ in their call. Calls of active or inactive are those of the source. Unless noted, the call rests on the fitted dose curve; in most records, active means well fitted curve in the direction sought with a large enough effect in the repeat runs; inconclusive means weak or mixed curves; inactive means no such curve, though single readings can be large; an effect the other way counts as inactive or inconclusive.

Chain of Estrogen receptor (Homo sapiens) (P03372 whole entry, looked up): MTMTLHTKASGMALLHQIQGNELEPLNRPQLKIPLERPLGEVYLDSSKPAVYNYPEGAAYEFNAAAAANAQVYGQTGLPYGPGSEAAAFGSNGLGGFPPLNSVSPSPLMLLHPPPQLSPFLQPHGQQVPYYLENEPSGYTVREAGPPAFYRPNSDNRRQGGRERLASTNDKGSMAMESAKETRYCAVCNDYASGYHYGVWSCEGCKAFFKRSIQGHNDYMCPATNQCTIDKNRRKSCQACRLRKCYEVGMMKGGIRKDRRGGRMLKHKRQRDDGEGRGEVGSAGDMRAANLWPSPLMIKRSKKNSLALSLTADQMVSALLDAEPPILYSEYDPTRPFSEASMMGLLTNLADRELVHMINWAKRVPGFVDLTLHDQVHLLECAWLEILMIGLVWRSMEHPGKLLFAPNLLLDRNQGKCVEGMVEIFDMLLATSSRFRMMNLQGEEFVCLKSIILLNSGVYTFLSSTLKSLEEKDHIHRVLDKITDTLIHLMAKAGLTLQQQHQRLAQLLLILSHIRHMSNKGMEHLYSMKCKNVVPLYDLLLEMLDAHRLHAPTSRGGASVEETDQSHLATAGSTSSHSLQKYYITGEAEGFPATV

On to `CCC(CO)(CO)COCC(CC)(CO)CO`, for which the Potency entry in test [1], in test [2], in test [3], in test [4], in test [5] and in [6] was “inactive” throughout. Also, the Potency result in [7], in test [8], in [9], in [10], in test [11] and in [12] was “inactive” throughout. For the same molecule, the Potency result in test [13] and in test [14] was “inactive” throughout.
On to `Oc1c(Cl)cc(Cl)c(Cl)c1Cc1c(O)c(Cl)cc(Cl)c1Cl`, for which the Potency result in test [1], in test [3], in [4], in test [6], in test [7] and in test [15] was “inactive” each time. Further, the Potency entry in test [8], in test [18], in test [10], in test [19], in [12] and in test [13] was “inactive” in each case. The Potency entry in test [2] is “inactive and 38.9 µM (active)”; in [5], 3.88 µM (active); in [16], 8.41 µM (active); in test [17], 3.43 µM (active) and 6.11 µM (active) and 6.68 µM (active); in test [11] it was 30.5 µM (active) and inactive; in test [14], 1.93 µM (active) and 1.54 µM (active).
Turning to `CC(C)(c1ccccc1)c1ccc(Nc2ccc(C(C)(C)c3ccccc3)cc2)cc1`, the Potency entry in [1], in test [2], in test [3], in test [4], in test [5] and in test [6] was “inactive” in each case. In addition, the Potency entry in test [7], in test [8], in [9], in test [20], in test [10] and in test [11] was “inactive” throughout. Besides, the Potency entry in test [12], in test [13] and in [14] was “inactive” each time.
As to `C=C(C)C(=O)O`, the Potency entry in test [1], in test [2], in test [3], in [4], in test [5] and in test [6] was “inactive” throughout. The Potency result in [7], in test [8], in test [9], in [16], in test [20] and in test [10] was “inactive” throughout. Also, the Potency result in test [11], in test [12] and in test [14] was “inactive” each time.
For `O=C(O)CP(=O)(O)O`, the Potency result in test [1], in test [2], in test [3], in test [4], in test [5] and in [6] was “inactive” in each case. Besides, the Potency entry in [7], in test [8], in test [9], in test [16], in test [20] and in test [18] was “inactive” throughout. Moreover, the Potency entry in test [10], in test [19], in test [11], in test [12], in test [13] and in test [14] was “inactive” each time.
As for `Cc1cc(Cc2cc(C)cc(C(C)(C)C)c2O)c(O)c(C(C)(C)C)c1`, the Potency entry in test [1], in test [9], in test [10], in test [19] and in [13] was “inactive” throughout. Moreover, the Potency in [2] is 43.9 µM (active) and 43.6 µM (active); in [3], 49.2 µM (active) and inactive; in test [4], 43.9 µM (active) and 43.6 µM (active); in test [5] it was 12.4 µM (active) and 15.5 µM (active); in test [6], 15.6 µM (active) and 19.5 µM (active); in test [7] it was 49.2 µM (active). The Potency in test [8] was 43.9 µM (active) and 34.7 µM (active); in test [16], 30.8 µM (active); in test [20], 27.4 µM (active); in test [11] it was 43.5 µM (active); in test [12] it was 61.4 µM (active).
As to `CCN(CC)c1ccc2c(C)cc(=O)oc2c1`, the Potency result in [1], in [2], in test [3], in [4], in test [6] and in test [7] was “inactive” throughout. Also, the Potency entry in test [15], in [8], in [16], in [20], in [10] and in test [19] was “inactive” throughout. Moreover, the Potency was 34.9 µM (active) in test [5]; 24.5 µM (active) and 54.5 µM (active) in [14].
Take `CC[C@H]1CN2CCc3cc(OC)c(OC)cc3[C@@H]2C[C@@H]1C[C@H]1NCCc2cc(OC)c(OC)cc21`: the Potency entry in test [1], in test [3], in [4], in test [7], in [15] and in test [8] was “inactive” in each case. The Potency entry in [18], in test [10] and in test [13] was “inactive” in each case. For the same molecule, the Potency was 49.2 µM (active) and 21.3 µM (active) in test [2]; 17.4 nM (active) and 47.7 nM (active) in test [5]; 874 nM (active) and 3.38 µM (active) in test [6]; 0.274 µM (active) in test [11]; 487 nM (active) and 2.37 µM (active) in [12]; 8.7 nM (active) and 2.7 nM (active) in test [14].

The values above are taken from PubChem BioAssay (Tox21).
